Where “and” joins values, the source holds several entries; their conditions need not be identical. Equal entries are not always repeated. The whole screen tested about 5,500 compounds, of which about 2,000 (36%) were called active. Another 18% or so got no clear call; they are omitted. Rule as the data show it: active = normalized growth mostly below about 0.91 (no sharp cut-off); inconclusive = no clear call, values can overlap the other calls; inactive = mostly above about 0.92. The list shows a part of the results.
Assay: chemical genetic growth profiling, strain panel (AID 1159580);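 also: tested at 20 µM; growth read once vehicle control cultures reached saturation at 30 °C; 1 = growth at the plate median or of vehicle wells; lower values mean less growth of the strain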
Details: S. cerevisiae deletion strains, growth OD

Measured: normalized growth

Cn1c(=O)c2c(ncn2CCO)n(C)c1=O
inactive: locus YAL013W, strain DEP1, stronger effect = lower value 1 | locus YAL021C, strain ccr4, stronger effect = lower value 1.02 | locus YAL026C, strain drs2, stronger effect = lower value 1.02 | locus YAL030W, strain snc1, stronger effect = lower value 1.02 | locus YBL061C, strain skt5, stronger effect = lower value 1.03 | locus YBR009C, strain hhf1, stronger effect = lower value 1.02 | locus YBR021W, strain FUR4, stronger effect = lower value 1.04 | locus YBR023C, strain chs3, stronger effect = lower value 1.01 | locus YBR171W, strain sec66, stronger effect = lower value 1.03 | locus YBR229C, strain ROT2, stronger effect = lower value 1 | locus YBR231C, strain swc5, stronger effect = lower value 1.02 | locus YBR279W, strain paf1, stronger effect = lower value 1.02 | locus YCL011C, strain gbp2, stronger effect = lower value 1.02 | locus YCL016C, strain dcc1, stronger effect = lower value 1.01 | locus YCL029C, strain bik1, stronger effect = lower value 1.02 | locus YCL061C, strain MRC1, stronger effect = lower value 1.02 | locus YCL069W, strain vba3, stronger effect = lower value 1.02 | locus YCR088W, strain abp1, stronger effect = lower value 1.02 | locus YDL005C, strain med2, stronger effect = lower value 1.02 | locus YDL035C, strain GPR1, stronger effect = lower value 0.997 | locus YDL040C, strain nat1, stronger effect = lower value 1.01 | locus YDL074C, strain BRE1, stronger effect = lower value 1.04 | locus YDL101C, strain DUN1, stronger effect = lower value 1.02 | locus YDL134C, strain PPH21, stronger effect = lower value 1 | locus YDL185W, strain tfp1, stronger effect = lower value 1 | locus YDL192W, strain arf1, stronger effect = lower value 1.01 | locus YDR001C, strain nth1, stronger effect = lower value 1.02 | locus YDR069C, strain doa4, stronger effect = lower value 1.03 | locus YDR101C, strain arx1, stronger effect = lower value 1.01 | locus YDR137W, strain rgp1, stronger effect = lower value 1.04 | locus YDR150W, strain NUM1, stronger effect = lower value 1 | locus YDR159W, strain sac3, stronger effect = lower value 1.02 | locus YDR162C, strain NBP2, stronger effect = lower value 1.01 | locus YDR195W, strain ref2 0.995 | locus YDR297W, strain sur2, stronger effect = lower value 1 | locus YDR318W, strain mcm21, stronger effect = lower value 1 | locus YDR334W, strain swr1, stronger effect = lower value 1.02 | locus YDR335W, strain msn5, stronger effect = lower value 1.02 | locus YDR388W, stronger effect = lower value 0.998 | locus YDR392W, strain spt3, stronger effect = lower value 1.03 | locus YDR502C, strain sam2, stronger effect = lower value 0.978 | locus YEL003W, strain gim4, stronger effect = lower value 1.02 | locus YEL037C, strain rad23, stronger effect = lower value 1.05 | locus YEL061C, strain CIN8 (second series), stronger effect = lower value 1.02 | locus YEL061C, strain CIN8, stronger effect = lower value 1 | locus YER015W, strain faa2, stronger effect = lower value 1.02 | locus YER016W, strain bim1, stronger effect = lower value 1.01 | locus YER110C, stronger effect = lower value 1.01 | locus YER111C, strain swi4, stronger effect = lower value 1.03 | locus YER155C, strain BEM2 (second series), stronger effect = lower value 1.04 | locus YER155C, strain BEM2, stronger effect = lower value 1.01 | locus YER167W, strain BCK2, stronger effect = lower value 0.979 | locus YFR010W, strain ubp6, stronger effect = lower value 1.02 | locus YGL078C, strain dbp3, stronger effect = lower value 0.994 | locus YGL086W, strain mad1, stronger effect = lower value 0.986 | locus YGL167C, strain pmr1, stronger effect = lower value 1.02 | locus YGL173C, strain kem1, stronger effect = lower value 1.03 | locus YGL227W, strain vid30, stronger effect = lower value 1 | locus YGL240W, strain doc1, stronger effect = lower value 1.02 | locus YGL248W, strain PDE1, stronger effect = lower value 1.01 | locus YGL253W, strain hxk2, stronger effect = lower value 1.02 | locus YGR078C, strain PAC10, stronger effect = lower value 1.02 | locus YGR135W, strain pre9, stronger effect = lower value 0.971 | locus YGR229C, strain SMI1, stronger effect = lower value 0.99 | locus YGR252W, strain gcn5, stronger effect = lower value 0.912 | locus YHR013C, strain ard1, stronger effect = lower value 1.04 | locus YHR027C, strain rpn1, stronger effect = lower value 1 | locus YHR030C, strain SLT2, stronger effect = lower value 0.999 and 0.984 | locus YHR079C, strain IRE1 (second series), stronger effect = lower value 1.01 | locus YHR079C, strain IRE1, stronger effect = lower value 0.974 | locus YHR094C, strain hxt1, stronger effect = lower value 0.998 | locus YHR129C, strain ARP1, stronger effect = lower value 1.02 | locus YHR142W, strain chs7, stronger effect = lower value 1.02 | locus YHR200W, strain rpn10, stronger effect = lower value 0.994 | locus YIL066C, strain RNR3, stronger effect = lower value 1.01 | locus YIL073C, strain SPO22, stronger effect = lower value 0.927 | locus YIL125W, strain kgd1, stronger effect = lower value 0.988 | locus YIR030C, strain dcg1, stronger effect = lower value 1.01 | locus YJL092W, strain hpr5, stronger effect = lower value 1.02 | locus YJL095W, strain BCK1 (second series), stronger effect = lower value 1 | locus YJL095W, strain BCK1, stronger effect = lower value 1.04 and 0.969 | locus YJL115W, strain asf1, stronger effect = lower value 1.02 | locus YJL129C, strain trk1, stronger effect = lower value 1.04 | locus YJL134W, strain LCB3, stronger effect = lower value 1.01 | locus YJL154C, strain vps35, stronger effect = lower value 1.02 | locus YJL164C, strain tpk1, stronger effect = lower value 1.02 | locus YJL166W, strain qcr8, stronger effect = lower value 1.02 | locus YJL168C, strain set2, stronger effect = lower value 1.01 | locus YJL187C, strain SWE1 (second series), stronger effect = lower value 1.03 | locus YJL187C, strain SWE1, stronger effect = lower value 1.01 | locus YJR043C, strain POL32, stronger effect = lower value 1.03 | locus YJR066W, strain TOR1, stronger effect = lower value 0.909

Source: PubChem BioAssay AID1159580 (chemical genetic matrix, 2015)
